Drawing on PubChem BioAssay AID2057 (The Scripps Research Institute Molecular Screening Center, 2009), this text covers inhibition for 15 compounds.

Among all 320,000 compounds or so, about 2,100 (0.66%) were called active.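 Rule for the calls: active = inhibition above the mean inhibition of all tested compounds plus 3 SD, set per campaign (cut at about 40% in these data); inactive = the rest.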 Shown is part of a subset that was picked to be rich in actives.

Induced myeloid leukemia cell differentiation protein Mcl-1 (Homo sapiens), sequence (Q07820 whole entry, looked up): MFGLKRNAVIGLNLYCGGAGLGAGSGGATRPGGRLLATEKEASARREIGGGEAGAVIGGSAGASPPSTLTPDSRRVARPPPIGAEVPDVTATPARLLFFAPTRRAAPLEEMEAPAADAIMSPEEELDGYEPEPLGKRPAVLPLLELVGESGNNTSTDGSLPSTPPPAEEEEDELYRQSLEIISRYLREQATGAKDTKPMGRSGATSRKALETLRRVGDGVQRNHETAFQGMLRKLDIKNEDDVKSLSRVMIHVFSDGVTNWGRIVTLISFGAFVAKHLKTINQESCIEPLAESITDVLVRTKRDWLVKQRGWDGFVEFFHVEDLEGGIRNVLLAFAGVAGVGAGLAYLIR

The assay has as its target Induced myeloid leukemia cell differentiation protein Mcl-1 (Homo sapiens) (UniProt Q07820). Briefly: inhibitors of MCL1 binding to BIM-BH3, primary screen, biochemical, fluorescence polarization (AID 2057).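 Note: 0% = DMSO wells and 100% = unlabeled Bim-BH3 peptide control; higher means more loss of mP so more displacement of Bim peptide.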 As to conditions: GST-MCL1 / FITC-Bim-BH3 fluorescence polarization; at 10.9 µM; active compounds read high.
As to `O=C1NC(=O)N(c2ccccc2)C(=O)/C1=C/c1ccc([N+](=O)[O-])s1`, the inhibition (commonly the relative decrease from the control value, in per cent) is 44.1% (active).
For the compound `COc1ccc(CN2C(=O)NC(=O)/C(=C\c3ccc(OC)c(OC)c3OC)C2=O)cc1`, the inhibition was -3.16% (inactive).
Under `COc1ccc(N2C(=O)/C(=C/c3ccco3)C(=O)NC2=S)cc1` stands 53.9% (active); under `Cc1ccc(C)c(NC2=NCCCS2)c1`, 0.88% (inactive).
For the compound `COc1cccc(OC)c1C(=O)NC(=S)N1C[C@H]2C[C@H](C1)c1cccc(=O)n1C2`, the inhibition was 9.55% (inactive).
Consider `O=C(CCC(=O)N1C[C@H]2C[C@@H](C1)c1cccc(=O)n1C2)NCc1ccccc1C(F)(F)F`, for which the inhibition was 2.96% (inactive).
For `Cc1ccccc1N1C(=O)NC(=O)/C(=C\c2cc(C)n(C)c2C)C1=O`, the inhibition is 1.23% (inactive).
In the case of `Cc1c(C(=O)O)cccc1-n1c(C)cc(/C=C2\C(=O)NC(=O)N(c3ccc4c(c3)OCO4)C2=O)c1C`, the inhibition is 2.52% (inactive).
Under `C=CCN1C(=O)C2(C(C(=O)OCC)=C(N)Oc3c2c(=O)oc2ccccc32)c2ccccc21` (stereo not given) stands 1.78% (inactive); under `CN(c1ccccc1)c1ccc([N+](=O)[O-])c2nonc12`, -24.9% (inactive).
As for `Cc1cc(/C=C2/C(=O)NC(=O)N(Cc3ccco3)C2=O)c(C)n1-c1ccc(C(=O)O)cc1`, the inhibition is -11.8% (inactive).
`COc1cccc(N2C(=O)NC(=O)/C(=C\c3cn(C)c4ccccc34)C2=O)c1`: the inhibition is 55% (active).
Take `Cc1cccc(OP(=O)(Oc2cccc(C)c2)OC(c2ccccc2)C(F)(F)F)c1` (stereo not given): the inhibition is 2.04% (inactive).
On to `CCOP(=S)(OCC)SCOC(=O)NCC(=O)OC`, for which the inhibition was 6.09% (inactive).
In the case of `CCN(CC)C(=O)Oc1ccc(NC(=O)N2CCOCC2)cc1`, the inhibition is 3.93% (inactive).
